Sfp PPTase inh – Sfp phosphopantetheinyl transferase inhibition; 3.5% of 310,000 active; Potency, µM, without a hit: largest response in the series, negative = inhibition, hits mostly inhibitors; AID 1490; Biochemical Sfp PPTase activity, qHTS;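 further: the enzyme is Sfp with the accession as filed and its product quenches rhodamine fluorescence; potency means the concentration at half of the fitted maximal effect; 0% = enzyme reaction without inhibitor and -100% = no enzyme wells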
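Buffer: 50 mM Hepes-Na pH 7.6, 10 mM MgCl2, 0.01% Nonidet P-40, 0.01% BSA. Enzyme 15 nM, pre-exposed to compound 15 min; substrates then added and fluorescence change tracked over 30 min.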
FBPA coupling cs – counter-screen for Giardia aldolase inhibitors: coupling enzyme system; coupling enzyme system counterscreen, AmpLite Red fluorescence; activity change, negative = inhibition, % at 58.2 µM, hits read low; 0.67% of 290,000 active; in the data active means activity change below about -30%
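First, compound is pin-transferred into glyceraldehyde-3-phosphate coupling-enzyme reagent at 57.5 uM final and held 10 min at RT. Next, substrate, coupling system and AmpLite Red are added. After 20 min RT, fluorescence (525/598 nm) is read.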
Tau fibril FP – inhibitors of human tau fibril formation; P10636; K18 P301L tau heparin fibrillization, Alexa594 FP, 6 h; Potency, µM (top dose mostly 57.7 µM), for the others: at the highest dose activity, negative = inhibition, hits mostly inhibitors; 0.39% of 280,000 active; AID 1468; further: potency means the concentration at half of the fitted maximal effect; nearly all actives have a fitted effect of over 55% in size
Target sequence (P10636 561-689 P618L limits assumed): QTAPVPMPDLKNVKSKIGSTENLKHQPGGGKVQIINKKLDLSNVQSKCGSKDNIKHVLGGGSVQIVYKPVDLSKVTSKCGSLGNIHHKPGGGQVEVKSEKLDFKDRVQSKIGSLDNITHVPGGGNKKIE
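Heparin (20 uM) drove fibril formation of recombinant tau K18 P301L, 15 uM unlabeled with 0.24 uM Alexa 594 label, for 6 hr at 37 C in 100 mM sodium acetate pH 7. Fluorescence polarization (555/632 nm) read 1 hr after 30 uM ThT.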
Tau fluor counter – counter-screen for tau fibril formation inhibitors. tau K18 P301L Alexa594 fluorescence, heparin fibrillization. Potency, µM (titrated, usually from 57.7 µM), inactives show at the highest dose activity change, negative = decrease. 0.93% of 280,000 active; further: potency means the concentration at half of the fitted maximal effect; nearly all actives have a fitted effect of over 55% in size
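Human K18 P301L tau (15 uM unlabeled plus 0.24 uM Alexa 594-labeled, final) in 100 mM sodium acetate pH 7 was mixed with compound and 20 uM heparin and incubated 6 hr at 37 C.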
Tau ThT inhib – inhibitors of human tau fibril formation, thioflavin T binding | P10636 | recombinant tau K18 P301L (four-repeat tau fragment), heparin-induced fibrillization, ThT fluorescence | Potency, µM (series often up to 57.4 µM), without a hit: at the top dose activity, negative = inhibition, hits mostly inhibitors | 2.1% of 270,000 active; further: potency means the concentration at half of the fitted maximal effect; nearly all actives have a fitted effect of over 55% in size
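Tau K18 P301L fragment (15 uM unlabeled plus 0.24 uM Alexa 594-labeled) in 100 mM sodium acetate pH 7 with compound, fibrillization induced by 20 uM heparin for 6 hr at 37 C. Thioflavin T (30 uM) added, fluorescence read after 1 hr (ex 450, em 510 nm).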
Active calls of the source: *; u = inconclusive; x = no result shown; [ ] = dose if it differs, or a comment. This is a sample that favours compounds with a hit; in the whole collection about 5.2% have one here. Unless noted, the call rests on the fitted dose curve; in most records, active means well fitted curve in the direction sought with a large enough effect; inconclusive means small, poorly fitted or top-dose-only effect, or another doubt; inactive means no such curve, though single readings can be large; an effect the other way counts as inactive or inconclusive. Unless noted, on the % scale 0 is the no-effect control and ±100 the full control effect.

SMILES	Sfp PPTase inh	FBPA coupling cs	Tau fibril FP	Tau fluor counter	Tau ThT inhib
CCSc1nnc(NC(=O)C(C(F)(F)F)C(F)(F)F)s1	4%	1	u	-21%	22µM*
O=S(=O)(O)c1ccc(O)cc1	7%	x	x	x	x
Cc1ccc(C)c(Cn2nnc(C(=O)NCc3ccccc3)c2N)c1	x	x	-5%	-11%	1%
CCN(CC)S(=O)(=O)c1cccc(C(=O)N/N=C/c2cc(OC)c(O)c(OC)c2)c1	-9%	-1	6%	-23%	u
O=C(CC(C(=O)O)P(=O)(c1ccccc1)c1ccccc1)c1ccc(Br)cc1 (stereo not drawn)	-13%	7	3%	-4%	-6%
Cc1ccc2nc(-c3ccc(NC(=O)CCN4C(=O)c5ccccc5C4=O)cc3)sc2c1	79µM*	-5	3%	-4%	-2%
CCCCn1c(=O)n(Cc2cccc(F)c2)c(=O)c2c1ncn2Cc1ccco1	40µM*	0	-7%	-17%	-10%
CC(=O)Nc1sc2c(c1C(N)=O)CCCC2	30%	-1	-1%	-5%	-8%
Cc1ccc(C(=O)N(Cc2ccc(N(C)C)cc2)Cc2ccco2)cc1	x	x	-5%	u	u
CC(=O)Nc1cccc(-c2csc(Nc3cc(C)ccn3)n2)c1	-13%	7	5%	18µM*[quencher]	u
COc1ccc(-c2cc(C(=O)Nc3ccn(Cc4ccc(C)cc4)n3)no2)cc1OC	x	x	-11%	-1%	10%
COC/C=C/C1=CC2=CC(=O)C(C)(OC(=O)c3cnc4ccccc4n3)C(=O)C2=CN1CCOC (stereo not drawn)	18%	-15	-2%[11.6 µM]	-2%[11.6 µM]	-3%[11.5 µM]
Fc1ccc(-n2ncc3c(Nc4cccc(Cl)c4)ncnc32)cc1	x	x	10µM*	u	u
Cc1cc(C(=O)N/N=C/c2ccco2)n[nH]1	-9%	-2	0%	5%	-9%
Cc1c(N2C(=O)/C(=C\c3ccc(N(C)C)cc3)N(C)C2=S)c(=O)n(-c2ccccc2)n1C	11%	0	4%	-10%	14µM*
COCCCNC(=O)c1ccc2c(c1)N=C(C)c1c(C)ccc(C)c1S2	x	x	8%	-10%	-10%
CCCOC(=O)c1ccc(NC(=O)C2C3C=CC(O3)C2C(=O)O)cc1 (stereo not drawn)	79µM*	15	1%	7%	-11%
CCOc1ccc(OCC)c(C2C(C#N)=C(N)N(c3cccnc3)C3=C2C(=O)CC(C)(C)C3)c1 (stereo not drawn)	32µM*	-52*	-11%	-4%	u
COc1ccc(OC2C(=O)N(c3ccc(F)cc3)C2c2ccc(OC)c(OC)c2)cc1 (stereo not drawn)	1%	-9	-5%	-19%	2%
O=C(CSc1nnc(-c2ccco2)c(-c2ccco2)n1)c1ccccc1	14%	-2	-7%	8%[2.34 µM]	10%
O=C(Nc1cccnc1)Nc1cc(Cl)cc(Cl)c1	u	-1	25µM*	u	u
CCc1ccc(C(=O)c2cn(CC(=O)Nc3ccc(C)c(C)c3)c3ccccc3c2=O)cc1	x	x	-18%	-19%	8%
C=C[C@@]1(C)C[C@H](OC(=O)CSC(C)(C)CNC(=O)[C@@H](N)C(C)C)[C@@]2(C)C(C)CC[C@@]3(CCC(=O)[C@@H]32)[C@H](C)[C@H]1O (stereo partly drawn)	-10%	x	x	x	x
COc1ccc(NC(=O)Cn2c(=O)n(Cc3ccccc3)c(=O)c3oc4ccccc4c32)cc1Cl	x	x	28µM*	-28%	u
CC(C)(C)c1cc[n+](/C(C(=S)NC2CC2)=C(/[O-])c2ccc(Cl)s2)cc1	56µM*	-44*	-2%	-18%	u
SMILES	Sfp PPTase inh	FBPA coupling cs	Tau fibril FP	Tau fluor counter	Tau ThT inhib
c1ccc(-c2nc3nonc3nc2-c2ccccc2)cc1	-7%	-37*	6%	-17%	-4%
CCOC(=O)c1c(C)n(-c2ccccc2)c2ccc(OC(=O)c3cc(OC)cc(OC)c3)cc12	x	x	u	-10%	-10%
O=C(O)COc1ccccc1/C=N/Nc1ccc(S(=O)(=O)N2CCOCC2)cc1[N+](=O)[O-]	-6%	-1	2%	-11%	u
S=C(NCC1CCCO1)NC1CCCCC1 (stereo not drawn)	11µM*	3	5%	-1%	9%
CC1(C)CC(=O)C(=Cc2cn(CCC#N)nc2-c2ccc(Cl)cc2)C(=O)C1	79µM*	6	-12%	6%	u
COc1cccc(CNC(=O)c2ccc(-n3c(C)cc4c3CCCC4)cc2)c1	x	x	u	-19%	u
Cc1cccc(N(Cc2cc3ccccc3[nH]c2=O)C(=O)c2cccc(Cl)c2)c1	x	x	-5%	-10%	-6%
COc1ccc(NC(=O)Cn2c(=O)n(Cc3ccccc3OC)c(=O)c3cccnc32)cc1Cl	x	x	25µM*	-27%	20%
CCCCCCCCCCCCCC[C@@H](O)[C@@H](O)[C@@H](N)CO	u	-8	x	x	x
O=[N+]([O-])c1ccc(N2CCCC2)cc1NC1CC1	-22%	-1	-6%	-17%	14µM*
CCOc1ccc(Nc2ccc(N3C(=O)CCC3=O)cc2[N+](=O)[O-])cc1	9%	3	-5%	u	5µM*
N#Cc1ccc(CN2CCC3(CC2)CCN(C(=O)c2ccncc2)CC3)cc1	40%	0	x	x	x
C/C(=C\c1ccco1)C1C(C#N)=C(N)Oc2n[nH]c(-c3ccc(C)cc3)c21 (stereo not drawn)	u	0	-10%	u	-14%
Cc1ccc(C(=O)N/N=C\c2ccc(-c3ccc([N+](=O)[O-])cc3)o2)cn1	-16%	1	6%	-29%	3.2µM*
COc1ccc(-c2noc(CN(C(=O)Cc3ccc(C)cc3)C(C)C)n2)cc1	x	x	0%	-28%	u
N#C/C(C(=O)c1ccccc1)=C1/SC=C(N)N1c1ccccc1	35µM*	-11	u	-29%	28µM*
COCCCN=C(c1ccco1)n1c(=S)nc(-c2ccco2)n(CCCOC)c1=S	11µM*	-33*	u	-24%	32µM*
COc1ccc(C(=O)NC(=S)Nc2ccccc2[N+](=O)[O-])cc1OC	89µM*	1	-8%	-11%	-10%
Cn1c(-c2c(N)n(CCc3ccccc3)c3nc4ccccc4nc23)nc2ccccc21	-9%	-3	9%	13µM*[quencher]	u
COc1ccc2c(c1)c1c(c(=O)n(Cc3ccccc3)c(=O)n1CC(=O)NCc1ccc(C)cc1)n2C	x	x	1%	-10%	-3%
COc1cc(/C=N/NC(=O)Cc2csc(C)n2)ccc1OCC(C)C	11%	2	-10%	0%	-13%
Cc1[nH]n(-c2ccccc2)c(=O)c1C=NCCc1ccccc1	12%	0	6%	-9%	-4%
COC(=O)c1c(SCC(=O)Nc2cc(F)ccc2F)[nH]c2ccc(C)cc2c1=O	x	x	-3%	u	7.1µM*
COC(=O)c1c(NC(=O)c2ccco2)sc2c1CCC2	-4%	1	-5%	-14%	u
COc1ccc(CCNC(=O)CSC2=Nc3ccccc3C3=NC(CCC(=O)NCc4ccccc4)C(=O)N23)cc1OC (stereo not drawn)	x	x	-12%	-9%	-11%
COc1ccc(Cn2c(SCc3ccc(C(=O)NC(C)C)cc3)nc3cccnc32)cc1	x	x	-1%	1%	4%
O=C(O)COc1ccccc1/C=N/n1c(C2CCCCC2)n[nH]c1=S	50µM*	-2	x	x	x

From PubChem BioAssay
